# From PubChem BioAssay (EPA / NIEHS)
# Values joined by “and” are separate entries in the source; they are usually repeats but may differ in a detail not shown here. Equal entries are not always repeated. Some structures have more than one record in an assay (separate samples or runs), and their calls can disagree. Active and inactive are the calls of the source. How the source made its calls: active means hit-call score of the fitted dose curve at least 0.9, where 1 is the maximum; inactive means score below 0.9.
# How the values were obtained:
# [1] = read-out: Urokinase-type plasminogen activator receptor (uPAR), PLAUR (gene 5329); test: BSK_4H_uPAR: BioMAP Diversity Plus: 4H Assay for Urokinase-type plasminogen activator receptor (uPAR) Biomarker Activity (AID 2283030); details: primary human endothelial cells (HUVEC); actives raise or lower the signal
# Method in brief: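 HUVEC, 24 h post-dose; uPAR by ELISA; bidirectional fit vs DMSO baseline.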
# [2] = read-out: Vascular endothelial growth factor receptor 2 (Homo sapiens) (UniProt P35968); test: BSK_4H_VEGFRII: BioMAP Diversity Plus: 4H Assay for Vascular endothelial growth factor receptor 2 (VEGFR2) Biomarker Activity (AID 2283031); details: primary human endothelial cells (HUVEC); actives raise or lower the signal;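 on AC50: cell-surface VEGFR2 protein level quantified by ELISA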
# Method in brief: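 HUVEC (human primary), 4H system; 24 h post-dose; VEGFRII by ELISA; bidirectional curve fit vs DMSO baseline; gain or loss of signal scored.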
# [3] = read-out: Human Leukocyte Antigen - DR isotype (HLADR), HLA-DRA (gene 3122); test: BSK_BE3C_HLADR: BioMAP Diversity Plus: BE3C Assay for Human Leukocyte Antigen - DR isotype (HLADR) Biomarker Activity (AID 2283032); details: primary human bronchial epithelial cells; actives raise or lower the signal
# Method in brief: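 Human primary bronchial epithelial cells in the BE3C system were exposed to chemicals for 24 h, after which HLA-DR levels were quantified by ELISA. Activity was fitted bidirectionally, gain or loss of signal, against DMSO as negative control and baseline.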
# [4] = read-out: Vascular cell adhesion molecule 1 (VCAM1), VCAM1 (gene 7412); test: BSK_4H_VCAM1: BioMAP Diversity Plus: 4H Assay for Vascular cell adhesion molecule 1 (VCAM1) Biomarker Activity (AID 2283033); details: primary human endothelial cells (HUVEC); actives raise or lower the signal;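 on outcome: cell-surface VCAM-1 protein measured by ELISA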
# Method in brief: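 Primary human umbilical vein endothelial cells were exposed to chemicals for 24 h, after which VCAM-1 was quantified by ELISA. Responses were fitted bidirectionally against DMSO as negative control and activity baseline.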
# [5] = read-out: Interferon-gamma inducible Protein 10 (IP10), CXCL10 (gene 3627); test: BSK_BE3C_IP10: BioMAP Diversity Plus: BE3C Assay for Interferon-gamma inducible Protein 10 (IP10) Biomarker Activity (AID 2283034); details: primary human bronchial epithelial cells; actives raise or lower the signal
# Method in brief: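 Human primary bronchial epithelial cells were exposed to chemicals for 24 hours, after which IP-10 levels were measured by ELISA. Data were fitted bidirectionally against DMSO, which served as the negative control and activity baseline.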
# [6] = read-out: Monokine induced gamma interferon (MIG), CXCL9 (gene 4283); test: BSK_BE3C_MIG: BioMAP Diversity Plus: BE3C Assay for Monokine induced gamma interferon (MIG) Biomarker Activity (AID 2283035); details: primary human bronchial epithelial cells; actives raise or lower the signal;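 on outcome: MIG protein measured by ELISA in BE3C cultures after 24 h of dosing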
# Method in brief: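 MIG level was determined by ELISA after 24 h chemical treatment of primary human bronchial epithelial cells. Values were fitted bidirectionally with DMSO as the negative control and activity baseline.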
# [7] = read-out: urokinase plasminogen activator (uPA), PLAU (gene 5328); test: BSK_BE3C_uPA: BioMAP Diversity Plus: BE3C Assay for urokinase plasminogen activator (uPA) Biomarker Activity (AID 2283038); details: primary human bronchial epithelial cells; actives raise or lower the signal;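 on outcome: uPA protein level quantified by ELISA in cell cultures; uPA read one day after compound addition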
# Method in brief: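 ELISA read-out of uPA in human lung primary bronchial epithelial cultures, 24 h post-dosing. Gain or loss of signal fitted bidirectionally relative to DMSO baseline; cytotoxicity checked in parallel cultures via SRB total protein stain.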
# [8] = read-out: Urokinase-type plasminogen activator receptor (uPAR), PLAUR (gene 5329); test: BSK_BE3C_uPAR: BioMAP Diversity Plus: BE3C Assay for Urokinase-type plasminogen activator receptor (uPAR) Biomarker Activity (AID 2283039); details: primary human bronchial epithelial cells; actives raise or lower the signal;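 on outcome: uPAR protein level measured by ELISA on the cells; cells exposed to compound for one day before measurement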
# Method in brief: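 Primary human bronchial epithelial cells were dosed with chemical and harvested 24 h later; uPAR was quantified by ELISA. Activity was fitted bidirectionally against DMSO as negative control and baseline.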
# [9] = read-out: Plasminogen activator inhibitor-1 (PAI1), SERPINE1 (gene 5054); test: BSK_BE3C_PAI1: BioMAP Diversity Plus: BE3C Assay for Plasminogen activator inhibitor-1 (PAI1) Biomarker Activity (AID 2283037); details: primary human bronchial epithelial cells; actives raise or lower the signal
# Method in brief: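 Human primary bronchial epithelial cells were exposed to chemical for 24 h, then PAI-1 was quantified by ELISA. Activity was fitted bidirectionally relative to the DMSO negative control baseline.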
smiles,measurement,setting,value
O=S(=O)(OCCOC(F)(F)F)C(F)(F)F,outcome,[1],inactive
same,outcome,[2],inactive
same,outcome,[3],inactive
same,outcome,[4],inactive
same,outcome,[5],inactive
same,outcome,[6],inactive
same,outcome,[7],inactive
same,outcome,[8],inactive
OCC(F)(F)C(F)(F)C(F)(F)C(F)F,outcome,[1],inactive
same,outcome,[2],inactive
same,outcome,[3],inactive
same,outcome,[4],inactive
same,outcome,[5],inactive
same,outcome,[6],inactive
same,outcome,[7],inactive
same,outcome,[8],inactive
FC(F)(F)C(F)(F)CNCC(F)(F)C(F)(F)F,outcome,[1],inactive
same,outcome,[2],inactive
same,outcome,[3],inactive
same,outcome,[4],inactive
same,outcome,[5],inactive
same,outcome,[6],inactive
same,outcome,[7],inactive
same,outcome,[8],inactive
NC(=O)C(F)(F)C(F)(F)C(F)(F)C(F)(F)F,outcome,[1],inactive
same,outcome,[2],inactive
same,outcome,[3],inactive
same,outcome,[4],inactive
same,outcome,[5],inactive
same,outcome,[6],inactive
same,outcome,[7],inactive
same,outcome,[8],inactive
CCCCC(CC)COP(=O)(O)OCC(CC)CCCC (stereo not drawn),outcome,[1],inactive
same,outcome,[2],inactive
same,AC50,[3],29.3 µM (active) and 31.6 µM (active)
same,outcome,[4],inactive
same,AC50,[5],32 µM (active) and 31.2 µM (active)
same,AC50,[6],32.8 µM (active) and 29.5 µM (active)
same,outcome,[7],inactive
same,AC50,[8],5.24 µM (active)
same,outcome,[8],inactive
FC(F)(Br)C(F)(F)C(F)(F)C(F)(F)C(F)(F)C(F)(F)Br,outcome,[1],inactive
same,outcome,[2],inactive
same,outcome,[3],inactive
same,outcome,[4],inactive
same,outcome,[5],inactive
same,outcome,[6],inactive
same,outcome,[7],inactive
same,outcome,[8],inactive
O=C(O)C(F)(F)C(F)(F)F,outcome,[1],inactive
same,outcome,[2],inactive
same,outcome,[3],inactive
same,outcome,[4],inactive
same,outcome,[5],inactive
same,outcome,[6],inactive
same,outcome,[7],inactive
same,outcome,[8],inactive
FC(F)(F)C(F)(F)C(F)(F)C(F)(F)C(F)(F)C(F)(F)C(F)(F)Br,outcome,[1],inactive
same,outcome,[2],inactive
same,outcome,[3],inactive
same,outcome,[4],inactive
same,outcome,[5],inactive
same,outcome,[6],inactive
same,outcome,[9],inactive
same,outcome,[7],inactive
same,outcome,[8],inactive
FC(F)(F)C(F)(F)C(F)(F)C(F)(F)C(F)(F)C(F)(F)CC1CO1 (stereo not drawn),outcome,[1],inactive
same,outcome,[2],inactive
same,outcome,[3],inactive
same,outcome,[4],inactive
same,outcome,[5],inactive
same,outcome,[6],inactive
same,outcome,[9],inactive
same,outcome,[7],inactive
same,outcome,[8],inactive
FC(F)(F)C(F)(F)C(F)(F)C(F)(F)C(F)(F)C(F)(F)C(F)(F)C(F)(F)CCS,outcome,[1],inactive
same,outcome,[2],inactive
same,outcome,[3],inactive
same,outcome,[4],inactive
same,outcome,[5],inactive
same,outcome,[6],inactive
same,outcome,[7],inactive
same,outcome,[8],inactive
FC(F)(F)C(F)(F)C(F)(F)C(F)(F)C(F)(F)C(F)(F)C(F)(F)C(F)(F)F,outcome,[1],inactive
same,outcome,[2],inactive
same,outcome,[3],inactive
same,outcome,[4],inactive
same,outcome,[5],inactive
same,outcome,[6],inactive
same,outcome,[7],inactive
same,outcome,[8],inactive
OCCCC(F)(F)C(F)(F)C(F)(F)C(F)(F)C(F)(F)C(F)(F)C(F)(F)F,AC50,[1],51.2 µM (active) and 47.3 µM (active)
same,AC50,[2],44.6 µM (active) and 45.4 µM (active)
same,AC50,[3],50.4 µM (active) and 45.9 µM (active)
same,AC50,[4],46.4 µM (active) and 48.6 µM (active)
same,AC50,[5],47.6 µM (active) and 46.4 µM (active)
same,AC50,[6],49.6 µM (active) and 55.7 µM (active)
same,AC50,[7],46.5 µM (active) and 47.5 µM (active)
same,AC50,[8],52.4 µM (active) and 47.2 µM (active)
FC(F)(F)C(F)(F)C(F)(F)C(F)(F)C(F)(F)CCI,outcome,[1],inactive
same,outcome,[2],inactive
same,outcome,[3],inactive
same,outcome,[4],inactive
same,outcome,[5],inactive
same,outcome,[6],inactive
same,outcome,[9],inactive
same,outcome,[7],inactive
same,outcome,[8],inactive
CCCCCCCCC(F)(F)C(F)(F)C(F)(F)C(F)(F)C(F)(F)C(F)(F)F,outcome,[1],inactive
same,outcome,[2],inactive
same,outcome,[3],inactive
same,outcome,[4],inactive
same,outcome,[5],inactive
same,outcome,[6],inactive
same,outcome,[7],inactive
same,outcome,[8],inactive
O=C(CC(=O)C(F)(F)C(F)(F)F)C(F)(F)F,outcome,[1],inactive
same,outcome,[2],inactive
same,outcome,[3],inactive
same,outcome,[4],inactive
same,outcome,[5],inactive
same,outcome,[6],inactive
same,outcome,[9],inactive
same,outcome,[7],inactive
same,outcome,[8],inactive
O=S(=O)(OCC(F)F)C(F)(F)F,outcome,[1],inactive
same,outcome,[2],inactive
same,outcome,[3],inactive
same,outcome,[4],inactive
same,outcome,[5],inactive
same,outcome,[6],inactive
same,outcome,[7],inactive
same,outcome,[8],inactive
CCCCCCOC(=O)c1ccccc1O,AC50,[1],38.5 µM (active) and 44.3 µM (active)
same,outcome,[2],inactive
same,outcome,[3],inactive
same,AC50,[4],43.2 µM (active) and 42.5 µM (active)
same,outcome,[5],inactive
same,outcome,[6],inactive
same,outcome,[9],inactive
same,outcome,[7],inactive
same,outcome,[8],inactive
O=C(O)C(F)(OC(F)(F)C(F)(OC(F)(F)C(F)(F)C(F)(F)F)C(F)(F)F)C(F)(F)F (stereo not drawn),outcome,[1],inactive
same,outcome,[2],inactive
same,outcome,[3],inactive
same,outcome,[4],inactive
same,outcome,[5],inactive
same,outcome,[6],inactive
same,outcome,[7],inactive
same,outcome,[8],inactive
O=C(O)C(F)(F)C(F)(F)C(F)(F)F,outcome,[1],inactive
same,outcome,[2],inactive
same,outcome,[3],inactive
same,outcome,[4],inactive
same,outcome,[5],inactive
same,outcome,[6],inactive
same,outcome,[7],inactive
same,outcome,[8],inactive
